Reference: PubChem BioAssay (NCATS)
“And” between values parts separate entries of the source, which are not always exact repeats. Identical values can stand only once. Records with an inconclusive call do not appear. Entries that show only a call come without a potency. Unmarked numbers belong to inactive results. The source made the active and inactive calls. The call rests on the fitted dose curve; in most records, active means well fitted curve in the direction sought with a large enough effect; inconclusive means small, poorly fitted or top-dose-only effect, or another doubt; inactive means no such curve, though single readings can be large; an effect the other way counts as inactive or inconclusive.

Legend:
[1] = molecular target: Cellular tumor antigen p53 (Homo sapiens) (UniProt P04637); experiment: Primary qHTS for small molecule compounds that upregulate eGFP-tagged delta133p53alpha (in N-terminal) cells. (AID 2060322); settings: NCI-H358 eGFP-delta133p53alpha fluorescence, 24 h; activation: active compounds read high; further: nearly all actives have a fitted effect of over 75% in size; further: potency means the concentration at half of the fitted maximal effect;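 on activation: cells pre-induced with doxycycline then dosed without doxycycline; series mostly up to about 56 µM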
Cellular tumor antigen p53 (Homo sapiens), sequence (P04637 whole entry, looked up): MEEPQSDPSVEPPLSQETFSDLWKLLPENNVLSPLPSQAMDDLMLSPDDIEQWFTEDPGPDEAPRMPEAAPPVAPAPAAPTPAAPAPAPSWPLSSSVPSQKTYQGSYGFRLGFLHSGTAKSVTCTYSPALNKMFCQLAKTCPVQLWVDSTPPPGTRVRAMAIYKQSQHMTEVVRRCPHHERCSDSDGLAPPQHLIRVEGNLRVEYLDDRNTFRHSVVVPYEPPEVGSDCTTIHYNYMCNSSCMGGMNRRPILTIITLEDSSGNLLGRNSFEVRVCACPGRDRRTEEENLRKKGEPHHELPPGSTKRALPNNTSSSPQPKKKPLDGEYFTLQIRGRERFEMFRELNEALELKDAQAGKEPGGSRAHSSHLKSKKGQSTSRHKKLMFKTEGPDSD
How it was run: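 NCI-H358 cells pre-induced 24 h with 10 ng/ml doxycycline for eGFP-delta133p53alpha, plated dox-free and exposed 24 h at 37C to titrated compounds. Fixed, Hoechst-stained; gated GFP peak intensity by laser scanning cytometry, normalized to DMSO (0%) and 57.5 uM 5-azacytidine (100%).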

[2] = molecular target: Aldehyde dehydrogenase, mitochondrial (Homo sapiens) (UniProt P05091); experiment: qHTS for Inhibitors of the Aldehyde Dehydrogenase Family (ALDH2) Primary screen (AID 2061308); further: nearly all actives have a fitted effect of over 55% in size
[3] = molecular target: Retinaldehyde dehydrogenase 3 (Homo sapiens) (UniProt P47895); experiment: qHTS for Inhibitors of the Aldehyde Dehydrogenase Family (ALDH1A3) Primary screen (AID 2061315)

With `CC(CO)C1CCC2(C)CC3C(CO)CC(O)C3C(C)(O)C/C=C/12` (configuration not stated) the activation [1] was -8.04%, the Potency [2] was “inactive” and the Potency [3] was “inactive”.

`CC1CCCC2OC2C(=O)c2c(O)cc(O)cc2CC(=O)O1` (configuration not stated) was tested, and the activation [1] was 16%, the Potency [2] was “inactive” and the Potency [3] was “inactive”.

With `COC(=O)/C=C/c1ccc(O[C@@H]2O[C@H](CO)[C@@H](O)[C@H](O)[C@H]2O)cc1` the activation [1] was -8.04%, the Potency [2] was “inactive” and the Potency [3] was “inactive”.

In the case of `CC1(C)C[C@H](O)C[C@@]2(C)[C@H]1[C@H](O)C=C1COC(=O)[C@@]12O`, the activation [1] is reported as 6.11%, the Potency [2] is reported as “inactive” and the Potency [3] is reported as “inactive”.

For `COc1cc(O)cc(C)c1C(=O)O[C@@H]1[C@H](O)[C@@H](CO)O[C@H]1n1ccc(=O)[nH]c1=O`, the activation [1] was 11.5%, the Potency [2] was “inactive” and the Potency [3] was “inactive”.

In the case of `C=C1CC2C3(C)C=CC(=O)OC(C)(C)C3CC(OC(C)=O)C2(C)C2C(=O)OC(C)C(=O)C12C` (configuration not stated), the activation [1] is reported as 15.3%, the Potency [2] is reported as “inactive” and the Potency [3] is reported as “inactive”.

`CC1=CC(=O)CC(C)(C)C1CCC(C)O[C@@H]1O[C@H](CO)[C@@H](O)[C@H](O)[C@H]1O` (some centres not stated) was tested, and the activation [1] was -3.57%, the Potency [2] was “inactive” and the Potency [3] was “inactive”.

With `CC(NC(=O)C(O)C(C)C)C(=O)NC1C(=O)N(C)CCc2ccccc21` (configuration not stated) the activation [1] was 2.39%, the Potency [2] was “inactive” and the Potency [3] was “inactive”.

In the case of `Oc1ccc2c(-c3c(-c4ccccn4)nn4c3CCC4)ccnc2c1`, the Potency [1] is reported as 26.9 µM (active), the Potency [2] is reported as “inactive” and the Potency [3] is reported as “inactive”.

`O=C(c1ccc(F)cc1)N1CCCC(c2nc(-c3ccc(F)cc3)no2)C1` (configuration not stated) was tested, and the activation [1] was -1.91%, the Potency [2] was “inactive” and the Potency [3] was “inactive”.

For `OCCc1ccc(O[C@@H]2O[C@H](CO)[C@@H](O)[C@H](O)[C@H]2O)cc1`, the activation [1] was -7.14%, the Potency [2] was “inactive” and the Potency [3] was “inactive”.

In the case of `COc1ccc(/C=C/C(=O)O[C@H]2[C@@H]3C=CO[C@@H](O[C@@H]4O[C@H](CO)[C@@H](O)[C@H](O)[C@H]4O)[C@@H]3[C@@]3(CO)O[C@@H]23)cc1O`, the activation [1] is reported as -2.29%, the Potency [2] is reported as “inactive” and the Potency [3] is reported as “inactive”.

With `CC(C)C1(O)NC(=O)C(CC2(O)c3ccccc3N3C(=O)C(C)(C)NC32)n2c1nc1ccccc1c2=O` (configuration not stated) the activation [1] was -3.05%, the Potency [2] was “inactive” and the Potency [3] was “inactive”.

`COC(=O)C(Cc1ccccc1)NC(=O)c1ccccc1` (configuration not stated) was tested, and the activation [1] was 6.87%, the Potency [2] was “inactive” and the Potency [3] was “inactive”.

In the case of `CC(=O)OC1C(O)CC2(C)C(CCC3(C)C2CC=C2C4C5(CCC(CO[C@@H]6O[C@H](CO)[C@@H](O)[C@H](O)[C@H]6O)(OC5=O)C4(C)O)C(O)CC23C)C1(C)C` (some centres not stated), the activation [1] is reported as -11.5%, the Potency [2] is reported as “inactive” and the Potency [3] is reported as “inactive”.

`CN1CCc2cc(Cl)c(O)cc2[C@@H](c2cccc3c2OCC3)C1` was tested, and the activation [1] was -1.67%, the Potency [2] was “inactive” and the Potency [3] was “inactive”.

With `COC(=O)C1(O)C(OC(C)=O)CCC2C3(CC(c4ccoc4)OC3=O)C(C)=CCC21C(=O)OC` (configuration not stated) the activation [1] was 9.82%, the Potency [2] was “inactive” and the Potency [3] was “inactive”.

With `C[C@]1(O)CC[C@@H]2C(C(=O)O)=CO[C@@H](O[C@@H]3O[C@H](COC(=O)c4ccc(O)cc4)[C@@H](O)[C@H](O)[C@H]3O)[C@@H]21` the activation [1] was 0.893%, the Potency [2] was “inactive” and the Potency [3] was “inactive”.

For `Cc1cccc(Nc2cc(Cl)nc(SCC(=O)O)n2)c1C`, the activation [1] was 23.4% and 14.3%, the Potency [2] was “inactive” and the Potency [3] was “inactive”.

For `CCC(=O)O[C@]1(C(=O)CCl)[C@@H](C)C[C@H]2[C@@H]3C[C@H](F)C4=CC(=O)C=C[C@]4(C)[C@@]3(F)[C@@H](O)C[C@@]21C`, the activation [1] was 17.9%, the Potency [2] was “inactive” and the Potency [3] was “inactive”.

In the case of `COc1cc(/C=C2\CC[C@H]3COC[C@@H](c4cc(F)c(F)c(F)c4)N3C2=O)ccc1-n1cnc(C)c1`, the activation [1] is reported as -13.7%, the Potency [2] is reported as “inactive” and the Potency [3] is reported as “inactive”.

`O=C(O)C(O[C@@H]1O[C@H](CO[C@@H]2O[C@H](CO)[C@@H](O)[C@H](O)[C@H]2O)[C@@H](O)[C@H](O)[C@H]1O)c1ccccc1` (some centres not stated) was tested, and the activation [1] was -16%, the Potency [2] was “inactive” and the Potency [3] was “inactive”.

With `O=C(c1ccc2nccnc2c1)N1CCCCC1` the activation [1] was -11%, the Potency [2] was “inactive” and the Potency [3] was “inactive”.

With `COC(=O)CCC1(C)C(C(C)(C)O)C(O)CC2(C)Oc3c(C)c4c(c(OC)c3CC21)C(=O)OC4` (configuration not stated) the activation [1] was -3.82%, the Potency [2] was “inactive” and the Potency [3] was “inactive”.

For `COc1ccc(C2C(C(=O)O)C(C(=O)O)C2c2ccc(OC)cc2O[C@@H]2O[C@H](CO)[C@@H](O)[C@H](O)[C@H]2O)c(O[C@@H]2O[C@H](CO)[C@@H](O)[C@H](O)[C@H]2O)c1` (some centres not stated), the activation [1] was 7.63%, the Potency [2] was “inactive” and the Potency [3] was “inactive”.

`CC1(c2nc3c(C(N)=O)cccc3[nH]2)CCCN1` (configuration not stated) was tested, and the activation [1] was -1.43%, the Potency [2] was “inactive” and the Potency [3] was “inactive”.

`O=C(O[C@H]1[C@@H]2C[C@@H]3OC[C@@](O)([C@H]2[C@H](O[C@@H]2O[C@H](CO)[C@@H](O)[C@H](O)[C@H]2O)O3)[C@@H]1O)c1ccccc1` was tested, and the activation [1] was 5.36%, the Potency [2] was “inactive” and the Potency [3] was “inactive”.

With `CC1=C2[C@@H]([C@H](C)CC[C@H]2/C=C(\C)C(=O)O)[C@H](O)C1` the activation [1] was -10.7%, the Potency [2] was “inactive” and the Potency [3] was “inactive”.

`C=C(C(=O)O[C@H]1C/C(C)=C/CC/C(CO)=C/[C@H]2OC(=O)C(=C)[C@H]12)C(O)CO` (some centres not stated) was tested, and the Potency [1] was 18.6 µM (active), the Potency [2] was “inactive” and the Potency [3] was “inactive”.
